The nature of the test: chemical genetic growth profiling, strain panel (AID 1159580).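 Also: tested at 20 µM; growth read once vehicle control cultures reached saturation at 30 °C; 1 = growth at the plate median or of vehicle wells; lower values mean less growth of the strain.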 The following applies: S. cerevisiae deletion strains, growth OD.

Structures are written as SMILES. About 2,000 (36%) of roughly 5,500 compounds were called active. Roughly 18% stayed inconclusive and do not appear here. This is one part of the list. A number with no mark means an inactive call. Rule as the data show it: active = normalized growth mostly below about 0.91 (no sharp cut-off); inconclusive = no clear call, values can overlap the other calls; inactive = mostly above about 0.92.

As to `CCN1CCc2nc(N)oc2CC1`, the normalized growth was 1.03 (locus YAL013W, strain DEP1, hits give low values); 0.981 (locus YAL040C, strain CLN3, hits give low values); 1 (locus YCL061C, strain MRC1 (second series), hits give low values); 1.03 (locus YDR363W, strain ESC2, hits give low values); 0.993 (locus YER002W, strain NOP16, hits give low values); 1 (locus YMR263W, strain SAP30, hits give low values). Besides, the normalized growth runs as follows: (locus YNL175C, strain NOP13, hits give low values) 1.01; (locus YNL197C, strain WHI3, hits give low values) 1.02; (locus YNL224C, strain SQS1, hits give low values) 0.995; (locus YOR083W, strain WHI5 (second series), hits give low values) 0.999; (locus YPL241C, strain CIN2, hits give low values) 0.998.

Regarding `CCCCCCCCCCCCCCCC(=O)OCC(O)[C@H]1OC(=O)C(O)=C1O` (some centres undefined), the normalized growth (locus YHR030C, strain SLT2, hits give low values) is 0.804 (active); the normalized growth (locus YHR079C, strain IRE1, hits give low values) was 0.83 (active); the normalized growth (locus YJL095W, strain BCK1, hits give low values) is 0.823 (active); the normalized growth (locus YJR066W, strain TOR1, hits give low values) was 0.777 (active); the normalized growth (locus YLR113W, strain HOG1, hits give low values) was 0.724 (active); the normalized growth (locus YNL183C, strain NPR1, hits give low values) is 0.703 (active). The normalized growth by setting is: (locus YOR231W, strain MKK1, hits give low values) 0.834 (active); (locus YPL256C, strain CLN2, hits give low values) 0.763 (active).

Source of the values: PubChem BioAssay AID1159580 (chemical genetic matrix, 2015).
